In the library only some 0.97% were active in any assay of this set; here they are far more common.
Rv3671c inh: Rv3671c (M. tuberculosis) protease inhibition | P9WHR9 | inhibition, % at 5.96 µM | 320,000 compounds, 0.048% hits | AID 2606; in the data active means inhibition above about 38%;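 further: extracellular domain of Rv3671c used as enzyme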
MazEF act: increases E. coli MazEF RNase cleavage of RNA; FAM/BHQ RNA-DNA oligo cleavage fluorescence, 5 h; activation, % at 20 µM; 350,000 compounds, 0.32% hits; in the data active means activation above about 50%
TcdB inh: blocks C. difficile toxin B glycohydrolase activity | P18177 | TcdB glycohydrolase enzymatic assay, plate reader | inhibition, % at 9.99 µM | 350,000 compounds, 0.24% hits | AID 652162; in the data active means inhibition above about 10%
RecA intein inh: Mtb RecA intein splicing inhibition; cell-free RecA intein splicing, fluorescence; inhibition, % (concentration not given with the values); 290,000 compounds, 0.75% hits; in the data active means inhibition above about 30%
Target sequence (P9WHJ3 whole entry, looked up): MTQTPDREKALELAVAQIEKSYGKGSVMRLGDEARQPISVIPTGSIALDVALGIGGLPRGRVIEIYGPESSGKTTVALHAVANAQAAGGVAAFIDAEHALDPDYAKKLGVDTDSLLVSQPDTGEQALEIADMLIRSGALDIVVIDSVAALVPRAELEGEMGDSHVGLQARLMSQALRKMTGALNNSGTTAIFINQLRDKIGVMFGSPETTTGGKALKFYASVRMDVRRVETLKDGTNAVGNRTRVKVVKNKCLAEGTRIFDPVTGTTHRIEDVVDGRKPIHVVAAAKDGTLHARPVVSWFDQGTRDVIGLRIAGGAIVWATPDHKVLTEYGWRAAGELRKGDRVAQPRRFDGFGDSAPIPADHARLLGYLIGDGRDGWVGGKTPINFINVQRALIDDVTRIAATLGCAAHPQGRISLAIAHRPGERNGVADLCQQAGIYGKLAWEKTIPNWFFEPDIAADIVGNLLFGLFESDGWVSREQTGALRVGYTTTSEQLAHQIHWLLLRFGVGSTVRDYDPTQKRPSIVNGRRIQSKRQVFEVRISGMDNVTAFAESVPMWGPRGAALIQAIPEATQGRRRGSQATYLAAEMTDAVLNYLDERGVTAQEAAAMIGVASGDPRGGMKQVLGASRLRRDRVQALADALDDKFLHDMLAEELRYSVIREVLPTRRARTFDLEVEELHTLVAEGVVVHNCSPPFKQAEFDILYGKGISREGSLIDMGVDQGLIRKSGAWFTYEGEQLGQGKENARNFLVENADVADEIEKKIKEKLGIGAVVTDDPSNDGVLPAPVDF
Mtb bLac sens: beta-lactam sensitization of Mtb H37Rv; M. tuberculosis H37Rv growth with meropenem, percent inhibition; 330,000 compounds, 0.27% hits; inhibition, % at 25 µM; call rule not given here;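 further: growth measured after seven days incubation then overnight dye step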
Mtb UGM inh: inhibitors of M. tuberculosis UDP-galactopyranose mutase; P9WIQ1; purified UGM, fluorescence polarization probe displacement; inhibition, % at 10 µM; 320,000 compounds, 0.06% hits; AID 504406; in the data active means inhibition above about 10%, passing the limit was not always enough
Of the large screens only hits and unclear results are named; the others gave an inactive call.

Cc1ccc2nc(-c3ccc4c(c3)OCCO4)cn2c1	TcdB inh 25.8
COc1ccc(N/C=C2\C(=O)CCc3c2oc2cc(Cl)c(O)c(Cl)c32)cc1	MazEF act 120.4
Cc1cccc2c3nc4ccccc4nc3n(C)c12	MazEF act 165
Cc1ccc(C(=O)OCC(=O)N(C)c2ccccc2)c(C)c1	none
Cc1noc(C)c1CSCC(=O)Oc1ccc(N(C)S(=O)(=O)c2ccc(Cl)cc2)cc1	RecA intein inh 40.1
O=C(N[C@H]1CC[C@H](CCn2cc(-c3ccccn3)nn2)O[C@@H]1CO)c1cccnc1	none (no result: Rv3671c inh, MazEF act, RecA intein inh, Mtb bLac sens, Mtb UGM inh)
CC(C)(C)c1[nH]nc2c1C(c1ccncc1)C(C#N)=C(N)O2 (configuration not stated)	none (no result: TcdB inh)
COc1ccccc1NC(=O)N1CC[C@@H]2[C@H]1c1cc(-c3cccc(F)c3)ccc1N(C)[C@H]2CO	none (no result: Rv3671c inh, MazEF act, RecA intein inh, Mtb bLac sens, Mtb UGM inh)
CCOc1cc(/C=C2\C(=N)N3N=C(S(=O)(=O)CC)SC3=NC2=O)ccc1OC(=O)c1ccco1	RecA intein inh 30.7
COc1ccccc1N1N=C(C(=O)c2ccccc2)C2C(=O)N(c3ccc(Br)cc3)C(=O)C21 (configuration not stated)	Mtb UGM inh 30.8
COc1ccc(CC(=O)N/N=C(/C)CC(=O)N(C)c2ccccc2)cc1	RecA intein inh 30.1
COc1ccccc1NS(=O)(=O)c1cc(N)ccc1N1CCCC1	Mtb UGM inh 23 (no result: RecA intein inh)
O=C(N/N=C\c1ccc(-c2ccc([N+](=O)[O-])cc2)o1)c1ccc2c(c1)OCO2	MazEF act 86 (no result: TcdB inh)
CN(C)C(=O)C[C@H]1C[C@@H]2c3cc(NC(=O)NC4CCCC4)ccc3O[C@@H]2[C@@H](CO)O1	none (no result: Rv3671c inh, MazEF act, RecA intein inh, Mtb bLac sens, Mtb UGM inh)
C[C@@H]1CN([C@H](C)CO)C(=O)c2cccc(NC(=O)c3ccc(-c4nccs4)cc3)c2O[C@H]1CN(C)C(=O)Nc1ccc(C(F)(F)F)cc1	none (no result: Rv3671c inh, MazEF act, RecA intein inh, Mtb bLac sens, Mtb UGM inh)
O=C(Cc1ccccn1)NCC[C@@H]1CC[C@@H](NS(=O)(=O)c2ccccc2)[C@H](CO)O1	none (no result: Rv3671c inh, MazEF act, RecA intein inh, Mtb bLac sens, Mtb UGM inh)
NS(=O)(=O)c1ccc(NC(=O)c2ccc3c(c2)CCCC3)cc1	MazEF act 71.5
COC(=O)C1=C(C)NC(C)=C(C(=O)OC)C1c1ccc(OC(=O)c2ccco2)cc1	none (no result: TcdB inh)
Cc1cc2c(cc1S(=O)(=O)NCc1ccccc1)OCC(=O)N2	none
O=C(/C=C/c1ccco1)c1ccc(NC(=O)C23CC4CC(CC(C4)C2)C3)cc1	RecA intein inh 33.6
N#Cc1ccc(-c2ccccc2)nc1SCC(=O)c1cccc(Cl)c1	none (no result: TcdB inh)
Cc1onc(-c2c(F)cccc2Cl)c1C(=O)Nc1nnc(C(F)(F)F)s1	TcdB inh 15.6
COc1cc(/C=C(/NC(=O)c2ccccc2)C(=O)Nc2ccccc2)c([N+](=O)[O-])cc1OC	none (no result: TcdB inh)
Cc1cc(C)n(-c2nc3nonc3nc2Nc2cccc(C)c2C)n1	MazEF act 190.4 (no result: TcdB inh)
C=CCN1C(=O)NC(c2ccc(OC)cc2)(C(F)(F)F)S/C1=C(\C#N)c1nnc(N2CCOCC2)n1-c1ccccc1 (configuration not stated)	RecA intein inh 43.4
CCCCC(=O)Nc1ccc(C(=O)Nc2ccc(OC)cc2[N+](=O)[O-])cc1	MazEF act 742.7
O=[N+]([O-])c1ccc(Cl)c(-c2ccc(/C=N/n3cnnc3)o2)c1	none
COc1ccc(NC(=O)Nc2nc(C)cc(C)n2)c(OC)c1	TcdB inh 11
CCCNC(=O)N(Cc1cccnc1)C[C@H]1N[C@H](CO)[C@@H]1c1ccccc1	none (no result: Rv3671c inh, MazEF act, RecA intein inh, Mtb bLac sens, Mtb UGM inh)
C[C@@H]1CN([C@H](C)CO)C(=O)c2cccc(NC(=O)Nc3ccccc3)c2O[C@H]1CN(C)C(=O)Nc1cccc2ccccc12	none (no result: Rv3671c inh, MazEF act, RecA intein inh, Mtb bLac sens, Mtb UGM inh)
Cc1cccc(CCNc2nc3ccc(C)cc3n3cnnc23)c1	none
CO[C@H]1CN(C)C(=O)c2cc(NC(=O)Nc3ccccc3)ccc2OC[C@H](C)N(CC2CC2)C[C@H]1C	none (no result: Rv3671c inh, MazEF act, RecA intein inh, Mtb bLac sens, Mtb UGM inh)
O=c1c2ccccc2sc2ccccc12	none (no result: Rv3671c inh, RecA intein inh, Mtb bLac sens, Mtb UGM inh)
COC(=O)c1nn2c(C(F)(F)F)cc(-c3ccc(Br)o3)nc2c1Br	MazEF act 111.0 (no result: TcdB inh)
CCCCOc1ccc(C(=O)Nc2ccc(S(=O)(=O)Nc3cc(C)on3)cc2)cc1OC	MazEF act 56
Cn1cnc(S(=O)(=O)N2C[C@@H](O)COC[C@H]3O[C@H](CC(=O)NC4CCCC4)CC[C@@H]32)c1	none (no result: Rv3671c inh, MazEF act, RecA intein inh, Mtb bLac sens, Mtb UGM inh)
CCOc1cc(/C=C2/C(=N)N3N=C(CC)SC3=NC2=O)ccc1OC(=O)c1ccco1	none
Cc1ccc(C(=O)NCCn2cc(SCC(=O)Nc3cc(C)on3)c3ccccc32)cc1	TcdB inh 15.1
COCCn1c(N)c(C(=O)NCC2CCCO2)c2nc3ccccc3nc21 (configuration not stated)	none (no result: TcdB inh)
O=C(O)COc1ccccc1C(Nc1cccnc1)c1cc(Cl)c2cccnc2c1O (configuration not stated)	RecA intein inh 40.9 (no result: Rv3671c inh, TcdB inh, Mtb bLac sens, Mtb UGM inh)
O=C(O)/C=C/C(=O)N1N=C(c2ccco2)CC1c1ccco1 (configuration not stated)	none
Cc1[nH]nc2c1C(C(C)c1ccccc1)C(C#N)=C(N)O2 (configuration not stated)	none
Cc1cccc(CS(=O)(=O)c2ncc(Cl)c(C(=O)NCc3ccccc3)n2)c1	none
COc1cc(C2C(C#N)=C(N)OC3=C2C(=O)CCC3)c([N+](=O)[O-])cc1OC (configuration not stated)	MazEF act 110.3 (no result: TcdB inh)
O=C(C1CCCCC1)N1C[C@H]2[C@@H](c3ccccc31)[C@@H](CO)N2Cc1ccccc1Cl	none (no result: Rv3671c inh, MazEF act, RecA intein inh, Mtb bLac sens, Mtb UGM inh)
Cc1nc(COC(=O)c2ccc(CO)cc2)cs1	none (no result: TcdB inh, RecA intein inh)
CCNC(=O)[C@H]1[C@H](CO)[C@H]2Cn3c(cccc3=O)[C@@H]1N2C(=O)c1ccc(F)cc1	none (no result: Rv3671c inh, MazEF act, RecA intein inh, Mtb bLac sens, Mtb UGM inh)
COc1ccc(-c2cn3cc(C)ccc3n2)cc1OC	none (no result: TcdB inh)
Cc1cccc(-n2nnc(C(=O)NCc3ccccc3Cl)c2N)c1	TcdB inh 10.9
CC1=Nc2ccccc2/C1=C\c1nc(-c2ccccc2)oc1O	none (no result: TcdB inh)
C[C@@H]1CCCCO[C@H](CN(C)Cc2ccccc2)[C@H](C)CN([C@H](C)CO)C(=O)c2cc(NC(=O)Nc3ccc(F)cc3)ccc2O1	none (no result: Rv3671c inh, MazEF act, RecA intein inh, Mtb bLac sens, Mtb UGM inh)
COC(=O)c1c(NC(=O)c2ccc(C(=O)c3ccccc3)cc2)sc2c1CC(C)(C)NC2(C)C	none (no result: Rv3671c inh, RecA intein inh, Mtb bLac sens, Mtb UGM inh)
Cc1ccc(N(Cc2ccc(C(=O)NC3CCCCC3)cc2)S(C)(=O)=O)cc1C	MazEF act 51.4 (no result: TcdB inh)
C[C@H](CO)N1C[C@H](C)[C@H](CN(C)Cc2ccc(Oc3ccccc3)cc2)Oc2ccc(NC(=O)Nc3cccc4ccccc34)cc2C1=O	none (no result: Rv3671c inh, MazEF act, RecA intein inh, Mtb bLac sens, Mtb UGM inh)
COc1ccc(-c2nc(-c3cccnc3)no2)cc1	none
Cc1ccc(C)c2c1cc(C)c1nnc(SCC(=O)NCc3ccc4c(c3)OCO4)n12	TcdB inh 10.1
